These results are taken from ChEMBL document CHEMBL1961873, “Compounds: GSK PKIS; Assays: Nanosyn kinase panel” (2012).

Structures are written as SMILES.

For experiment [1], the target named is T1, Tyrosine-protein kinase ITK/TSK (Homo sapiens) (UniProt Q08881).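 Further: values are mean percent inhibition of ITK from the GSK PKIS screen.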
T1 sequence (whole entry): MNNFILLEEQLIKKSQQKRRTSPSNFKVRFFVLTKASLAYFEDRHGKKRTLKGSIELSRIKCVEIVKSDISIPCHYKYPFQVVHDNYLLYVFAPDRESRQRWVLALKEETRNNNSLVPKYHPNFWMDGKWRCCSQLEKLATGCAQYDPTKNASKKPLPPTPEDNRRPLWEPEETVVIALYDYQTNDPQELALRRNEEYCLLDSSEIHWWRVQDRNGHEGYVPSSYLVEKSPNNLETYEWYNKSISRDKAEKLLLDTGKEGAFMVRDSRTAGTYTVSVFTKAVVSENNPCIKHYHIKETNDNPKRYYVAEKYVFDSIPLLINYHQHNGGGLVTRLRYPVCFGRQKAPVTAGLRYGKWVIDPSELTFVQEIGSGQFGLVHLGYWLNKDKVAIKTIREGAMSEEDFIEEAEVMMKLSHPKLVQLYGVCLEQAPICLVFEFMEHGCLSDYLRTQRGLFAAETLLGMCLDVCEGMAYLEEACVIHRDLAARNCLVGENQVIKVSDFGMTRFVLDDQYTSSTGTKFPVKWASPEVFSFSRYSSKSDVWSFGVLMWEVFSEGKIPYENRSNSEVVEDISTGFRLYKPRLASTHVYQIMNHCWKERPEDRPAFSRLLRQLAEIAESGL
To be noted: at 1 µM.

Experiment [2] has as its target Tyrosine-protein kinase JAK1 (Homo sapiens) (UniProt P23458). To be noted: at 0.1 µM.
Experiment [3] shares this target. To be noted: at 1 µM.
Experiment [4] has as its target Tyrosine-protein kinase JAK2 (Homo sapiens) (UniProt O60674). To be noted: at 0.1 µM.
Experiment [5] shares this target. To be noted: at 1 µM.
Experiment [6] addresses T2, Tyrosine-protein kinase JAK3 (Homo sapiens) (UniProt P52333).
T2 sequence (whole entry): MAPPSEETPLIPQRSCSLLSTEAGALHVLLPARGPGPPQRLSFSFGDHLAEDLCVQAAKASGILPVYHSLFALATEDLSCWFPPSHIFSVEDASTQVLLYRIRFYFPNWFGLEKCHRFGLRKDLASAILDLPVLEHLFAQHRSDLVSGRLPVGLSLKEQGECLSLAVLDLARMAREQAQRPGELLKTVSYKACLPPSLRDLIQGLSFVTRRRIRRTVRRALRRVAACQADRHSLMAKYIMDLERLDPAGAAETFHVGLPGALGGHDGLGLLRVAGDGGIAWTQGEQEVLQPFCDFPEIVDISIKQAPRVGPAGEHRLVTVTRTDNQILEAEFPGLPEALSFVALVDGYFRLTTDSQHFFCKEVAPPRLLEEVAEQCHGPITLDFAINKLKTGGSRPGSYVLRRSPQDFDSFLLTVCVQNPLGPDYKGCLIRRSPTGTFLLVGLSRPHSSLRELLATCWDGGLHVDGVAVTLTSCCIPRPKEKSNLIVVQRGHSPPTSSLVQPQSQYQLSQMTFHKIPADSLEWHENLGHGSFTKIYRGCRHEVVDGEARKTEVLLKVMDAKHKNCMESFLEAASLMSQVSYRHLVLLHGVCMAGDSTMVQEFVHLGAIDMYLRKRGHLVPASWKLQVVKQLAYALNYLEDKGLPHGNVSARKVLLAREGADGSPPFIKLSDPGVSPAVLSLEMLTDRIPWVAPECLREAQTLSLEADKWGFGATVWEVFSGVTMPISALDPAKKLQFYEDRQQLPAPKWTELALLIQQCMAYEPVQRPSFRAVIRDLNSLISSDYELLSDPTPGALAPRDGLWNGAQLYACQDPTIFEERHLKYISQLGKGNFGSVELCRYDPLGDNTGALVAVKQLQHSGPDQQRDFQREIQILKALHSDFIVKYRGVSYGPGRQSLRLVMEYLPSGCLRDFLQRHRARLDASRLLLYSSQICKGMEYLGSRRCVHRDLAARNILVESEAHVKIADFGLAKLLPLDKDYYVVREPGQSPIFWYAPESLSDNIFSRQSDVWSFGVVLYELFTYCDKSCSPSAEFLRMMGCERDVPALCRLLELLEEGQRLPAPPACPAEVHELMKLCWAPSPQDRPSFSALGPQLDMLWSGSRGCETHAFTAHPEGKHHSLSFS
To be noted: at 0.1 µM.

In experiment [7] the target is T2, Tyrosine-protein kinase JAK3 (Homo sapiens). To be noted: at 1 µM.
Experiment [8] addresses Vascular endothelial growth factor receptor 2 (Homo sapiens) (UniProt P35968). To be noted: at 0.1 µM.
Experiment [9] has the same target. To be noted: at 1 µM.
The target of experiment [10] is Mast/stem cell growth factor receptor Kit (Homo sapiens) (UniProt P10721). To be noted: at 0.1 µM.
For experiment [11] the target is unchanged. To be noted: at 1 µM.
In experiment [12] the test system is Mast/stem cell growth factor receptor Kit (Homo sapiens), P10721 [D816V]. To be noted: at 0.1 µM.
Chain of Mast/stem cell growth factor receptor Kit (Homo sapiens), P10721 [D816V] (P10721 whole entry D816V): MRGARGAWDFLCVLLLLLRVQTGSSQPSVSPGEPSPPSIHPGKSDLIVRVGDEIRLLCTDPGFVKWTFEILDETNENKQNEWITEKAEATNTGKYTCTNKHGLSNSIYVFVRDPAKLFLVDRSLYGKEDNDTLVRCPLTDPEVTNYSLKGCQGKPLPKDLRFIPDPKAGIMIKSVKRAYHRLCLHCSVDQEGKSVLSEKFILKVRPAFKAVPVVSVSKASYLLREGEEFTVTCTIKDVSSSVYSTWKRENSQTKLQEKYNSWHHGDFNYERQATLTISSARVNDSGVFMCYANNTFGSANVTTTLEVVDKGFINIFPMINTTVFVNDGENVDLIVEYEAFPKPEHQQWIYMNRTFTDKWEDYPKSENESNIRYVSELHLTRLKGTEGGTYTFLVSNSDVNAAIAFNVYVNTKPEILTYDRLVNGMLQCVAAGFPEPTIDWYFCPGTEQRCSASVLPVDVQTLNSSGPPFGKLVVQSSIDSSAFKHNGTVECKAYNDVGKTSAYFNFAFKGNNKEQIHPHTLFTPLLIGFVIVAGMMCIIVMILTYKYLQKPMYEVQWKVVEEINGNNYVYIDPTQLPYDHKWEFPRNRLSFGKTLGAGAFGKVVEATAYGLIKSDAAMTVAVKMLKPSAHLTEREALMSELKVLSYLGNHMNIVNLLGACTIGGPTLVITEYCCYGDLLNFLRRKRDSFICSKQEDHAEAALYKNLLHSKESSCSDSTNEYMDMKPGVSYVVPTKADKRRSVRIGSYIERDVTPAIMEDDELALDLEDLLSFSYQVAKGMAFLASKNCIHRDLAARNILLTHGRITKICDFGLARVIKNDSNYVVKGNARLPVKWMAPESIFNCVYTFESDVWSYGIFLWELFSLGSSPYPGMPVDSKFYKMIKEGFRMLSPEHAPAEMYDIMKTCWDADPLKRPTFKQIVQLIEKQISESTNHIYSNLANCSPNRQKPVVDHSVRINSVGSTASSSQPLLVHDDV
Experiment [13] has the same test system. To be noted: at 1 µM.
Experiment [14] relates to Mast/stem cell growth factor receptor Kit (Homo sapiens), P10721 [T670I]. To be noted: at 0.1 µM.
Experiment [15] has the same test system. To be noted: at 1 µM.
For experiment [16], the system named is Mast/stem cell growth factor receptor Kit (Homo sapiens), P10721 [V560G]. To be noted: at 0.1 µM.
Experiment [17] shares this test system. To be noted: at 1 µM.
For experiment [18], the target named is Tyrosine-protein kinase Lck (Homo sapiens) (UniProt P06239). To be noted: at 0.1 µM.
Chain of Tyrosine-protein kinase Lck (Homo sapiens) (P06239 2-509 limits assumed): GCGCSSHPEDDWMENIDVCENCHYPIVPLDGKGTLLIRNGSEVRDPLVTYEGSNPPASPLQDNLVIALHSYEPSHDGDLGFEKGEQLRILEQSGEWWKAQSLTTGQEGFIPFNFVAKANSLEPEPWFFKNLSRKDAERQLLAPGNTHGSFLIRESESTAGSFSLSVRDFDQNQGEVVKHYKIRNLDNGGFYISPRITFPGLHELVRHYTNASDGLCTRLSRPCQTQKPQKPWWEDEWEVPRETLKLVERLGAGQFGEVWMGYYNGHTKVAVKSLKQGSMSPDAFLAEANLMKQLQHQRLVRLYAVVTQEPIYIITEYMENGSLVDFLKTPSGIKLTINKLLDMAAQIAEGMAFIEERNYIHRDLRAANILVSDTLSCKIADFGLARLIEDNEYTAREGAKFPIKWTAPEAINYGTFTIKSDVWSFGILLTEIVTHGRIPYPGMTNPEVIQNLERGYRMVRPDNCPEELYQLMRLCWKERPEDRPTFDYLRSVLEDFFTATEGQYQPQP
The target is the same in experiment [19]. To be noted: at 1 µM.
The target in experiment [20] is Leukocyte tyrosine kinase receptor (Homo sapiens) (UniProt P29376). To be noted: at 0.1 µM.

Chain of Tyrosine-protein kinase JAK2 (Homo sapiens) (O60674 whole entry): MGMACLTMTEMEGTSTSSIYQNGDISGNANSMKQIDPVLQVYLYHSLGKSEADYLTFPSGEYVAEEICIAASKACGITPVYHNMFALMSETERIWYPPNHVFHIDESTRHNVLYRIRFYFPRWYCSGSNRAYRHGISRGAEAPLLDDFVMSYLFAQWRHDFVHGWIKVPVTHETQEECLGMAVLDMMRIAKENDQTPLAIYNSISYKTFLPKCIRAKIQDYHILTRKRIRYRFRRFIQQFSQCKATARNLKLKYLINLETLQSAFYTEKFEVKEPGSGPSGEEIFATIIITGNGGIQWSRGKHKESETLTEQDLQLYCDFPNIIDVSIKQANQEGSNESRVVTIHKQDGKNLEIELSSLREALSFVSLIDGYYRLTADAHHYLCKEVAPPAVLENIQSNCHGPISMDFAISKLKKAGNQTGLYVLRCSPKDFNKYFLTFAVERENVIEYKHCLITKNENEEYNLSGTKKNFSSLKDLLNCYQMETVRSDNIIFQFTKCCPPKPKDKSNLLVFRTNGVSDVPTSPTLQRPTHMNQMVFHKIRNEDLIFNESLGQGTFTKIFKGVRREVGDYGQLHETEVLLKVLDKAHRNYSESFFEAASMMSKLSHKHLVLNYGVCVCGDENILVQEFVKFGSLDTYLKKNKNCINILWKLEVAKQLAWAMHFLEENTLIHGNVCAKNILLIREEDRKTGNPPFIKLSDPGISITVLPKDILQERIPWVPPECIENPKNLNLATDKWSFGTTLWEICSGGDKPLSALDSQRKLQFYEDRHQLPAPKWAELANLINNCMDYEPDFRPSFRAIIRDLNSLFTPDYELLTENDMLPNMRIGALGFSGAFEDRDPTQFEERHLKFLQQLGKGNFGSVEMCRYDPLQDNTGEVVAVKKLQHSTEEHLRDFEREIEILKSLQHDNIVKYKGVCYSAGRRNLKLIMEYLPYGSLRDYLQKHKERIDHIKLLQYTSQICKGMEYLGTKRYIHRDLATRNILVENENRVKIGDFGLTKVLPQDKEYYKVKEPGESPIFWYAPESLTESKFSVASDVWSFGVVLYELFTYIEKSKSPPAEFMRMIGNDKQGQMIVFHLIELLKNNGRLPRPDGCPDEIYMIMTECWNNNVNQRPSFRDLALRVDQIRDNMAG
Chain of Tyrosine-protein kinase JAK1 (Homo sapiens) (P23458 whole entry): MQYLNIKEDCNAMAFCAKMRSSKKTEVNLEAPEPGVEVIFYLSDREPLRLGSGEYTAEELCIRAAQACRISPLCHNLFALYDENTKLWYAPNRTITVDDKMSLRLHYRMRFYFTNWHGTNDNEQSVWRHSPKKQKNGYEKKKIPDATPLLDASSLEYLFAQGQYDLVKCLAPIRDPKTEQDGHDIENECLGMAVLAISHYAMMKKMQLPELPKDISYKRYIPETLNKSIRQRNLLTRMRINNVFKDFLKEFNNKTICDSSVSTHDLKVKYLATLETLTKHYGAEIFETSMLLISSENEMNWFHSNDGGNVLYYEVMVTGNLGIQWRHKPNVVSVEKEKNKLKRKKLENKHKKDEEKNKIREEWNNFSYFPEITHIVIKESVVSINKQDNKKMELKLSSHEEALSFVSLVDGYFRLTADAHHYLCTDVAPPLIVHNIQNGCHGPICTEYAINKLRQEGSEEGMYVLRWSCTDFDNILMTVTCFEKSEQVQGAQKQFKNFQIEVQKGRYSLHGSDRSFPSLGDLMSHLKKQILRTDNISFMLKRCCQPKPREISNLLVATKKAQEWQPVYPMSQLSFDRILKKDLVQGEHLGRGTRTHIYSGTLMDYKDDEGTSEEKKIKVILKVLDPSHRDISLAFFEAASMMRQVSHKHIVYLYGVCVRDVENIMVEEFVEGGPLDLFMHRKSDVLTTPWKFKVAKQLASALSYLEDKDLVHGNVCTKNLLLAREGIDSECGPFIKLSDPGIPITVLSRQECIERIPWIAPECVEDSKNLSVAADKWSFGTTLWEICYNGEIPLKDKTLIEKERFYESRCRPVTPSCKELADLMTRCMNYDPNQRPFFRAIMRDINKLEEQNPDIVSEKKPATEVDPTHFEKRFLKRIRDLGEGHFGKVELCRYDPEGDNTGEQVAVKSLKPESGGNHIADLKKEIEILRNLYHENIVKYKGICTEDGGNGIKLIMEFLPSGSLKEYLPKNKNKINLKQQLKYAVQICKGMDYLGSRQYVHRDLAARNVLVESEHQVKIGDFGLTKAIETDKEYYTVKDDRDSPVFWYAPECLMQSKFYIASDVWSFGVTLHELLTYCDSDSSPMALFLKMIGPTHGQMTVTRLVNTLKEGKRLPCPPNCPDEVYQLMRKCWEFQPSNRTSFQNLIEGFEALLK
Chain of Vascular endothelial growth factor receptor 2 (Homo sapiens) (P35968 whole entry): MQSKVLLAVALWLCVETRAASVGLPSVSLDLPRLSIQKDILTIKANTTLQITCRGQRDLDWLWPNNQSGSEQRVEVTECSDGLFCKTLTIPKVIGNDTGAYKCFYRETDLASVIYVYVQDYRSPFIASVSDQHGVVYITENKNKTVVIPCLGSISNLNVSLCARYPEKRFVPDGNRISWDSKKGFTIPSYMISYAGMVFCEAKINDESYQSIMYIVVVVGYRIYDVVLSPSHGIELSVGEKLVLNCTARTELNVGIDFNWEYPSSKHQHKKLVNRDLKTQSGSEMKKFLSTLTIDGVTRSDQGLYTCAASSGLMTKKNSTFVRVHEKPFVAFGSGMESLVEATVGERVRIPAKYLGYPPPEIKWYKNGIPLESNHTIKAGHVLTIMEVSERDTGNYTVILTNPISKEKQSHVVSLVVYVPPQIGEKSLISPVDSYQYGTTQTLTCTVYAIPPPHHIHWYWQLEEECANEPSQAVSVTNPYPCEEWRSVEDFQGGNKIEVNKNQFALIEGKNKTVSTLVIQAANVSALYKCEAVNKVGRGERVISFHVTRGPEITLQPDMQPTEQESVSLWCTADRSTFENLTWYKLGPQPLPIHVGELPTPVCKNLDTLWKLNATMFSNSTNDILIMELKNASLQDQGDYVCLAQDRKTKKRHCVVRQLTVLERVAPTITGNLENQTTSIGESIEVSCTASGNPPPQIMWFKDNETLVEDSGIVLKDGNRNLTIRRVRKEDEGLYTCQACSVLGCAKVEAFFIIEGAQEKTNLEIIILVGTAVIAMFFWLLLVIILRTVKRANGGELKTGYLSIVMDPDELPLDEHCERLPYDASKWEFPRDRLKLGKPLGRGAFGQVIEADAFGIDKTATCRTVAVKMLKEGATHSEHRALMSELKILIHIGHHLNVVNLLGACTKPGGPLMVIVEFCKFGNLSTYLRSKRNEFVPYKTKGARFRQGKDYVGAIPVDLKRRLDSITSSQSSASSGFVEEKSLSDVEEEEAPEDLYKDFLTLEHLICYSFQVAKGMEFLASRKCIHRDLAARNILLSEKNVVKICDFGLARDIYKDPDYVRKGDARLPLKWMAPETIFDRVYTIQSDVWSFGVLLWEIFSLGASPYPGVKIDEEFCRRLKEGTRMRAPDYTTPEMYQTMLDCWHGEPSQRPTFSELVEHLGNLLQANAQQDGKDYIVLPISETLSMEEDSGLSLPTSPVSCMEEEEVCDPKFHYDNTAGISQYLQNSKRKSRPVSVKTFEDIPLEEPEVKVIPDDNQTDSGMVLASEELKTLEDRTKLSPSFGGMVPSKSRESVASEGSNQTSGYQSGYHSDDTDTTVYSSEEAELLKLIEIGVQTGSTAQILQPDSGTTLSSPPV

`COc1cc2ncn(-c3cc(O[C@@H](C)c4ccccc4Cl)c(C(N)=O)s3)c2cc1OC`: the inhibition was 3.19% in experiment [1]; 0.34% in experiment [2]; 3.27% in [3]; 2.38% in experiment [4]; 1.08% in experiment [5]; -3.05% in experiment [6]. Further, the inhibition in [7] stood at 1.97%; in [8], 18%; in experiment [9] it was 67.7%; in experiment [10], 4.65%; in [11], 11.9%; in experiment [12], 3.28%. Moreover, the inhibition was 6.34% in experiment [13]; 3.02% in [14]; 5.54% in experiment [15]; 4.09% in [16]; 3.09% in experiment [17]; 4.64% in [18]. Further, the inhibition was found to be 19.6% in [19] and 3.53% in experiment [20].

With `Cc1cc(O)cc(C)c1/C=C/c1cncc(-c2nn[nH]n2)c1`, the inhibition was -1.93% in [1]; 1.7% in [2]; 4.82% in experiment [3]; 1.66% in experiment [4]; 2.27% in experiment [5]; -4.63% in experiment [6]. Besides, the inhibition in experiment [7] is -3.88%; in experiment [8], 4.58%; in experiment [9], 10.2%; in experiment [10], 11.9%; in experiment [11], 65.5%; in experiment [12] it was 5.64%. Also, the inhibition in [13] is 3.74%; in experiment [14] it was 1.04%; in experiment [15], 3.66%; in experiment [16] it was -0.1%; in [17], 22.1%; in experiment [18], 1.97%. For the same compound, the inhibition in experiment [19] came out at 42.5%; in experiment [20], 6.07%.

On to `CS(=O)(=O)Nc1ccc(N/C=C2\C(=O)Nc3ccccc32)cc1`, for which the inhibition in experiment [1] was 3.61%; in experiment [2] it was 0.26%; in experiment [3], 5.33%; in [4] it was -0.93%; in experiment [5], 1.03%; in [6] it was 0.43%. Also, the inhibition in [7] was 8.16%; in experiment [8], 6.66%; in [9] it was 46.7%; in experiment [10] it was 17.6%; in experiment [11] it was 86.6%; in [12], -1.84%. The inhibition was -0.2% in [13]; 7.79% in experiment [14]; 61.3% in experiment [15]; 4.08% in experiment [16]; 20.4% in [17]; -0.69% in experiment [18]. Further, the inhibition in [19] is 5.83%; in experiment [20], 0.19%.

Consider `COc1cc2c(cc1Nc1nc(N3CCc4ccccc43)c3cc[nH]c3n1)N(C(=O)CN(C)C)CC2`, for which the inhibition was 1.52% in experiment [1]; -0.01% in experiment [2]; -3.36% in [3]; 1.69% in experiment [4]; 0.18% in [5]; 0.19% in experiment [6]. Besides, the inhibition in [7] was 0.18%; in experiment [8], 1.11%; in experiment [9], 0.21%; in experiment [10], 3.11%; in experiment [11] it was 5.18%; in experiment [12] it was 3.89%. Besides, the inhibition in experiment [13] is 5.06%; in experiment [14], 1.21%; in experiment [15], 4.61%; in experiment [16], 0.64%; in experiment [17], 1.28%; in experiment [18] it was 1.15%. The inhibition in [19] turned out to be 6%; in experiment [20] it was 75.9%.

Consider `COc1cc2ncn(-c3cc(O[C@H](C)c4ccccc4Cl)c(C(N)=O)s3)c2cc1OC`, for which the inhibition was 8.66% in [1]; 8.61% in [2]; 21.9% in [3]; 1.66% in [4]; 6.6% in experiment [5]; 0.32% in [6]. The inhibition in [7] stood at 25.9%; in experiment [8], 36.4%; in [9] it was 72.5%; in [10] it was 7.11%; in experiment [11], 27.1%; in experiment [12], 4.82%. Besides, the inhibition in experiment [13] was 14.6%; in experiment [14], 5.66%; in [15], 32.1%; in [16], 4.1%; in experiment [17], 13.9%; in [18] it was 5.7%. In addition, the inhibition in [19] was determined as 27.7%; in [20], 3.77%.

A word on the inhibition: it is the change of the read-out against control, counted positive when it falls.
